# Measurements as given in article PMC7862700, “An all-to-all approach to the identification of sequence-specific readers for epigenetic DNA modifications on cytosine”.
# Experiments:
# Experiment in all cases: DAPPL (digital affinity profiling via proximity ligation, sequencing); 10 mM Tris-HCl pH 7.5, 50 mM NaCl, 1 mM DTT, 4% glycerol, room temperature, 30 min; GST-TFs on glutathione beads, 16-mer random dsDNA library, 0.1% formaldehyde crosslink after washing; high values mean tight binding
# [1] = biological target: T1, ELK1 (Homo sapiens, UniProt P19419 1-428); settings: protein: recombinant; tags: N-terminal GST; dsDNA, one strand shown
# T1 sequence: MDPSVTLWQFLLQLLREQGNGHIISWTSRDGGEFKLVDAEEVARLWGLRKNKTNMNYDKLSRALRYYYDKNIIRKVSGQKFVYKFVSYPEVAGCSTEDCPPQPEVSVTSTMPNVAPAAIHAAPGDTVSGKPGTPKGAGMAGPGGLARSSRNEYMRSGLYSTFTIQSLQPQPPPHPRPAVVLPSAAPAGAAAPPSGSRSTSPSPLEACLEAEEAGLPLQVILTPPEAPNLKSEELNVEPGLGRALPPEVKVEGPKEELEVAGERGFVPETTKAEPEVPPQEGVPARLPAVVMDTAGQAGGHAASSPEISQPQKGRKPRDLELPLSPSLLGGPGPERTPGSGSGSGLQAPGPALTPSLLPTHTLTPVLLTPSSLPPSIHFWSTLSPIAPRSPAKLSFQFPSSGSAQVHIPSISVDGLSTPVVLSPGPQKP
# Procedure, shortened: (§1)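 In yeast, human transcription factors were expressed with a GST fusion, then pulled down on glutathione beads and given DNA barcodes. Pooled with a tag-only sample, they were exposed to 200 nmole of a 16-mer random double-stranded DNA library (Tris/NaCl/DTT/glycerol buffer, room temperature, 30 min), washed, crosslinked with 0.1% formaldehyde, proximity-ligated using BsaI/T4 ligase for 1 h at 37 °C, PCR-amplified and read on an Illumina NextSeq500. Each hexamer's frequency of reads for a factor, divided by the matching frequency for the tag-only sample, gives the binding signal.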
# [2] = biological target: T2, GABPA (Homo sapiens, UniProt Q06546 1-454); settings: protein: recombinant; tags: N-terminal GST; dsDNA, one strand shown
# T2 sequence: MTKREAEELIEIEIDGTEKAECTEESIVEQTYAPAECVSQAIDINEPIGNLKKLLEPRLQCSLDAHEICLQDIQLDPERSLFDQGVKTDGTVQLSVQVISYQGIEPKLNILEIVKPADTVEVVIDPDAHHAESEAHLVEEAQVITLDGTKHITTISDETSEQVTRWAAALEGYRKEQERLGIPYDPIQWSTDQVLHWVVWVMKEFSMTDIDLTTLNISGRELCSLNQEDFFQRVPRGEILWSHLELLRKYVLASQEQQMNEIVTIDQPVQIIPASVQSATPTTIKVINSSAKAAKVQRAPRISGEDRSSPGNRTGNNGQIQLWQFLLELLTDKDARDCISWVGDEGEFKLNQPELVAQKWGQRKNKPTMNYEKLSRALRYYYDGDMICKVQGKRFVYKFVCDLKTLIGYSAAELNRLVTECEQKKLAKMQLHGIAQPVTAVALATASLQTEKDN
# Procedure, shortened: as §1
# [3] = biological target: ELF1 (Homo sapiens, UniProt P32519 1-619); settings: protein: recombinant; tags: N-terminal GST; dsDNA, one strand shown
# Chain of ELF1 (P32519 whole entry): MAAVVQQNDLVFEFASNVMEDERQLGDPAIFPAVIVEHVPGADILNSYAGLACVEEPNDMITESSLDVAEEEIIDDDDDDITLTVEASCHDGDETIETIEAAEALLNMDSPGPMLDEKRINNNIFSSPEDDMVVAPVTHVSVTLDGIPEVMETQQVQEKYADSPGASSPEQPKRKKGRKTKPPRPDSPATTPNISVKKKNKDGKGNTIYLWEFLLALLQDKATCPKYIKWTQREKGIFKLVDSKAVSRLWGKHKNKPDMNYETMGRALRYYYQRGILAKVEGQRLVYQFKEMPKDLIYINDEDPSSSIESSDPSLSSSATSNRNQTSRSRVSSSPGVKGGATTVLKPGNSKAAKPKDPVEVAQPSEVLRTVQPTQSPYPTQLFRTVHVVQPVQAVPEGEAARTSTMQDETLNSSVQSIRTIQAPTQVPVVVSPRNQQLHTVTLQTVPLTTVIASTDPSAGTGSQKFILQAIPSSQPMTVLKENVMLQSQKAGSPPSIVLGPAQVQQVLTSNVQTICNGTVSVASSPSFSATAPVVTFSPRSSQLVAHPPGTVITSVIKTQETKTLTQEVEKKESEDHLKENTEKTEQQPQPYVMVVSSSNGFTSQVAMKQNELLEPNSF
# Procedure, shortened: as §1
# [4] = biological target: T3, EHF (Homo sapiens, UniProt Q9NZC4 1-300); settings: protein: recombinant; tags: N-terminal GST; dsDNA, one strand shown
# T3 sequence: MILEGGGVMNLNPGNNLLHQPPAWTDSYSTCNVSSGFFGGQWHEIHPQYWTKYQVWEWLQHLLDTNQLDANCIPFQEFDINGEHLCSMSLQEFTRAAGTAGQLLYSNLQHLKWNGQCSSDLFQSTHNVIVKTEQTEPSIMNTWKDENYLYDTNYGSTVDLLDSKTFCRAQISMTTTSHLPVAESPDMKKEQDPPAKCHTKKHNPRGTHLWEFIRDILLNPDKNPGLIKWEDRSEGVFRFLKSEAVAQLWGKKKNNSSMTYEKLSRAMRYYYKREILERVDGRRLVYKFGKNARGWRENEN
# Procedure, shortened: as §1
# [5] = biological target: SPI1 (Homo sapiens, UniProt P17947 1-270); settings: protein: recombinant; tags: N-terminal GST; dsDNA, one strand shown
# Procedure, shortened: as §1
# [6] = biological target: SPIB (Homo sapiens, UniProt Q01892 1-262); settings: protein: recombinant; tags: N-terminal GST; dsDNA, one strand shown
# Chain of SPIB (Q01892 whole entry): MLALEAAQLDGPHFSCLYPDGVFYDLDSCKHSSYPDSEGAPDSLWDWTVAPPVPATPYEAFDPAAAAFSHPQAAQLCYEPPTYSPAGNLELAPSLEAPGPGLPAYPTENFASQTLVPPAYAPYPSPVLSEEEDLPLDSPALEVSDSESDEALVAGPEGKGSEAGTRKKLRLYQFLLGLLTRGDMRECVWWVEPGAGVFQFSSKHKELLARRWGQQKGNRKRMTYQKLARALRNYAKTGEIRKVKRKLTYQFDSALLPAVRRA
# Procedure, shortened: as §1
# [7] = biological target: T4, ELK3 (Homo sapiens, UniProt P41970 1-407); settings: protein: recombinant; tags: N-terminal GST; dsDNA, one strand shown
# T4 sequence: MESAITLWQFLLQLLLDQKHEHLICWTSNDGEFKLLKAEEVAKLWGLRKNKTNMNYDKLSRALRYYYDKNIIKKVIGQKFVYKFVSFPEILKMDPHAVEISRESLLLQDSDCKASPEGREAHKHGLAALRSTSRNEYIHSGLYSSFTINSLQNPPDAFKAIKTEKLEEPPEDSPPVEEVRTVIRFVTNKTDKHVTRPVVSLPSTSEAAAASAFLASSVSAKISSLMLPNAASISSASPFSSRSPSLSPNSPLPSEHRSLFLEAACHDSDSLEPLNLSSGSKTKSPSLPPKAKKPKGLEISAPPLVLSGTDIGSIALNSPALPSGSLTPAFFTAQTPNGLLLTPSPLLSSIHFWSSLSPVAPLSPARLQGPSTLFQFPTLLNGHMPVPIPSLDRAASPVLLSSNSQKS
# Procedure, shortened: as §1
# [8] = biological target: HSF1 (Homo sapiens, UniProt Q00613 1-529); settings: protein: recombinant; tags: N-terminal GST; chain copies: 3; dsDNA, one strand shown
# Chain of HSF1 (Q00613 whole entry): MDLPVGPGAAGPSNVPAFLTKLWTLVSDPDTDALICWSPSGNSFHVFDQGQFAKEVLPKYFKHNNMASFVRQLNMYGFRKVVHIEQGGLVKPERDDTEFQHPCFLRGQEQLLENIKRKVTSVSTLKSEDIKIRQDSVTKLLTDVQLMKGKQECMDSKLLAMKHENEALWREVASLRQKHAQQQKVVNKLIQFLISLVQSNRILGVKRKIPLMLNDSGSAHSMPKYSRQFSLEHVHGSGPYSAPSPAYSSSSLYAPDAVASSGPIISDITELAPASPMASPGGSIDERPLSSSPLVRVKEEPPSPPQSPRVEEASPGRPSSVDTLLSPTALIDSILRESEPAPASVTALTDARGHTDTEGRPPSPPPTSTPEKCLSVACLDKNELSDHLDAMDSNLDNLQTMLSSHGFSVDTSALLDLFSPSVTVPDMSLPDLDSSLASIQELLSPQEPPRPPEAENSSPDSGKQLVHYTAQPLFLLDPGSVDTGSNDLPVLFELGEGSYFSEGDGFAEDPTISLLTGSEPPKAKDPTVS
# Procedure, shortened: as §1
# [9] = biological target: T5, SPIC (Homo sapiens, UniProt Q8N5J4 1-248); settings: protein: recombinant; tags: N-terminal GST; dsDNA, one strand shown
# T5 sequence: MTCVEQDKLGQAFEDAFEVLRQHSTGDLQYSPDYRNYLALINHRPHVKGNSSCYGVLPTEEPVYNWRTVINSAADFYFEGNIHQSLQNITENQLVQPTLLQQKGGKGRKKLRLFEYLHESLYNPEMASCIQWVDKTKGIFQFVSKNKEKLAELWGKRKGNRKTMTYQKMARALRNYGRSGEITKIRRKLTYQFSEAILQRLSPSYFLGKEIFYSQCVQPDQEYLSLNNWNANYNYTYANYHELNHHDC
# Procedure, shortened: as §1
sequence,measurement,setting,value
TGATAA,binding signal,[1],"1.04 fold enrichment (6-mer frequency, TF over GST control)"
same,binding signal,[2],"1.03 fold enrichment (6-mer frequency, TF over GST control)"
same,binding signal,[3],"1 fold enrichment (6-mer frequency, TF over GST control)"
same,binding signal,[4],"1.07 fold enrichment (6-mer frequency, TF over GST control)"
same,binding signal,[5],"1.05 fold enrichment (6-mer frequency, TF over GST control)"
same,binding signal,[6],"1.05 fold enrichment (6-mer frequency, TF over GST control)"
same,binding signal,[7],"1.09 fold enrichment (6-mer frequency, TF over GST control)"
same,binding signal,[8],"1.2 fold enrichment (6-mer frequency, TF over GST control)"
same,binding signal,[9],"1.04 fold enrichment (6-mer frequency, TF over GST control)"
